We go through four molecules from PubChem BioAssay.

Where “and” joins values, the source holds several entries; their conditions need not be identical. Equal entries are not always repeated. Records with an inconclusive call do not appear. Calls of active or inactive are those of the source. Cut-off read from the data, not from the text of the source, unless noted: active = inhibition above about 80%; inactive = the rest.

Test [1] concerns the target ATP-dependent translocase ABCB1 (Homo sapiens) (UniProt P08183). Briefly: P-glycoprotein substrate transport blockade – cell-based (AID 377; in the data active = fluorescence slope change above about 50%). Conditions: MDR1-expressing cells, fluorescent substrate accumulation slope; stronger effect = higher value; concentration not given here.
Test [2] in a line: viability loss in pontine glioma line – cell-based, SU-DIPG-XXV, MIPE5.0, CellTiter-Glo, qHTS, dose response (AID 1347065; cut-off not given, nearly all actives have AC50 up to about 26 µM;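 note: cells exposed to compound for 48 hours before ATP readout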). The note with it: CellTiter-Glo ATP luminescence. For orientation: In ATP-based viability assays light output follows the ATP content of the culture.
Test [3] in a line: growth inhibition, single agents and combos, LFS_MB_1R, cell-based, cisplatin or BGB combos, synergistic combos for chromothripsis tumors (AID 1671452).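 Note: cells exposed for 96 hours before readout.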 The note with it: LFS_MB_1R medulloblastoma cells, stronger effect = higher value.
Test [4] in a line: growth inhibition, single agents and combos, CRL2098, cell-based, BGB or cisplatin IC20 combos, synergistic combos for chromothripsis tumors (AID 1671454).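 Note: cells exposed for 96 h before readout; 0% = vehicle DMSO and 100% = killing by high DMSO.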 Conditions: CRL2098 osteosarcoma cells, drug combinations, stronger effect = higher value.
A short description of test [5]: growth inhibition, single agents and combos, HD-MB03, cell-based, BGB or cisplatin IC20 combos, synergistic combos for chromothripsis tumors (AID 1671455; in the data active = inhibition above about 83%;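 note: 0% = vehicle DMSO and 100% = high DMSO as cytotoxic control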). The note with it: HD-MB03 medulloblastoma cells, stronger effect = higher value.
Test [6] in a line: growth inhibition, single agents and combos, UWB1.289, cell-based, BGB or cisplatin combos, synergistic combos for chromothripsis tumors (AID 1671456).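 Note: cells exposed to compound for four days; 0% = vehicle DMSO and 100% = killing by high DMSO.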 The note with it: UWB1.289 ovarian carcinoma cells, stronger effect = higher value.
Test [7] in a line: growth inhibition, single agents and combos, LFS_MB_2R, cell-based, cisplatin combos, synergistic combos for chromothripsis tumors (AID 1671457).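 Note: cells exposed to compound for four days before readout.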 The note with it: LFS_MB_2R medulloblastoma cells, stronger effect = higher value.
The nature of test [8]: UWB1.289_BRCA1 ovarian cancer growth, cell-based, BGB or cisplatin combinations (AID 1671459). The note with it: UWB1.289 BRCA1 ovarian carcinoma, drug combinations, stronger effect = higher value.
Test [9] is described as follows: drug combination toxicity in non-malignant astrocytes – cell-based, BGB or cisplatin IC20 combos, cytotoxicity control for chromothriptic childhood tumor combination screen (AID 1671460).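 Note: cells exposed to compounds for 96 hours before viability readout; 0% = vehicle and 100% = killing control.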 The note with it: Human astrocytes, viability inhibition, drug combinations, at 0.5 µM, stronger effect = higher value.
Test [10] deals with Aerobactin synthetase IucA (Klebsiella pneumoniae). As to the kind of experiment: inhibition of K. pneumoniae IucA enzyme – biochemical, Tocris library, absorbance (AID 1345561; call rule not given here;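 note: 100% = enzyme without compound and 0% = no enzyme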). Conditions: purified IucA enzyme assay, absorbance (OD) read-out; stronger effect = lower value;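 tested at 8 µM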.
The nature of test [11]: compounds altering HSF1 focus formation in cells – imaging, Selleck Cancer Library (AID 1347162; in the data active = plate-normalised HSF1 focus index below about 0.46). The note with it: human cells, HSF1 nuclear foci imaging, at 10 µM; SSMD: measured here: HSF1 foci SSMD mean; cell count: measured here: cell number; plate-normalised HSF1 focus index: stronger effect = lower value.
For test [12], the system named is Neuropilin-2 / VEGF-C interaction (human). As to the kind of experiment: small molecules blocking Neuropilin-2/VEGF-C interaction – biochemical, microplate binding format, z-score (AID 743281; call rule not given here). Conditions: microplate NRP2/VEGF-C binding assay; stronger effect = lower value.
Test [13] can be described thus: chitosan synthesis blockers in C. neoformans – flow cytometry, Cibacron Brilliant Red staining (AID 1347148; call rule not given here;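 note: compound exposure lasted three days at 37 degrees C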). The note with it: Cryptococcus neoformans chitosan, stronger effect = lower value; at 99.1 µM unless noted.
[14] abbreviates: measured here: combination with BGB IC40, at 0.05 µM.
The mark [15] stands for this setting: measured here: combination with cisplatin, at 0.5 µM.
[16] abbreviates: measured here: combination with cisplatin, at 5 µM.
The mark [17] stands for this setting: measured here: combination with BGB at IC20, at 0.5 µM.
Setting [18] is: measured here: combination with cisplatin at IC20, at 0.5 µM.
The mark [19] stands for this setting: measured here: combo with BGB at IC20, at 0.5 µM.
Where [20] appears, read: measured here: combo with cisplatin at IC20, at 0.5 µM.
Setting [21] is: measured here: inhibition with BGB combination, at 0.05 µM.
[22] abbreviates: measured here: inhibition with cisplatin combination, at 0.05 µM.
Where [23] appears, read: BGB combination, concentration series, at 5 µM.
Where [24] appears, read: cisplatin combination, concentration series, at 5 µM.
Where [25] appears, read: measured here: combo with BGB IC20.
The mark [26] stands for this setting: measured here: combo with cisplatin IC20.

ATP-dependent translocase ABCB1 (Homo sapiens), sequence (P08183 whole entry, looked up): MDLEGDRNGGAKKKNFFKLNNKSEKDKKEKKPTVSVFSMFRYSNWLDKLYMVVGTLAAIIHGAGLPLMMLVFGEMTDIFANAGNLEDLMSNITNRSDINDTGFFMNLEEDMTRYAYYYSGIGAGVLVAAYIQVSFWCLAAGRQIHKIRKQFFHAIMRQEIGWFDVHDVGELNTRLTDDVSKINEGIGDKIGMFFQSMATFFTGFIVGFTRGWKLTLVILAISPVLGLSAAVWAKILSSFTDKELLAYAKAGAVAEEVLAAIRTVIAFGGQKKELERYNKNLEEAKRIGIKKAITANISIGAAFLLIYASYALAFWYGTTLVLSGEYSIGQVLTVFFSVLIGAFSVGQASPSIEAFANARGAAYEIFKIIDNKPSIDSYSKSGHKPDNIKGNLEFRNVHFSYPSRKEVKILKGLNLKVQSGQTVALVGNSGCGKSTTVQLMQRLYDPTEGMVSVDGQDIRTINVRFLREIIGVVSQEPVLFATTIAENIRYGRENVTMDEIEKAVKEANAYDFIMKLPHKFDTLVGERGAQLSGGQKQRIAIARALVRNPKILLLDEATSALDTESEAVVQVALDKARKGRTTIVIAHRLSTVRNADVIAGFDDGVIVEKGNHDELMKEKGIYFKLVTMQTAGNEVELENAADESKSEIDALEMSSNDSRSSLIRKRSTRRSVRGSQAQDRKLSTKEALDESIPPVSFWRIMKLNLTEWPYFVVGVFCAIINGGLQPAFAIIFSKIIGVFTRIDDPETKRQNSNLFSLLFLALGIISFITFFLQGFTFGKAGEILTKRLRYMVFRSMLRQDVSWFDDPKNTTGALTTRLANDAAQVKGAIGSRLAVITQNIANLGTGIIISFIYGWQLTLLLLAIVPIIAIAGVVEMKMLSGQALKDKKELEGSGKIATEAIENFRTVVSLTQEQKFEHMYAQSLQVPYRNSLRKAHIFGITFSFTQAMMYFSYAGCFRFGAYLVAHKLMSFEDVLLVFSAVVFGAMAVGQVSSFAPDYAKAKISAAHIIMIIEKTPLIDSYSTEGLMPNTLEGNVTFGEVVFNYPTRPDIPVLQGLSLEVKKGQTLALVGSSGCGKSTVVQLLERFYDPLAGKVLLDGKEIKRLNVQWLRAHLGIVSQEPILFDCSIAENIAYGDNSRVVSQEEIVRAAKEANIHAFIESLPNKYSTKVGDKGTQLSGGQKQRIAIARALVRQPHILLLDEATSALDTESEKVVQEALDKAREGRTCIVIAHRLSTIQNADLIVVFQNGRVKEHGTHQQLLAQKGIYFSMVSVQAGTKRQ

Usually inhibition stands for the change of the read-out against control, counted positive when it falls. Take `CS(=O)(=O)OCCCCOS(C)(=O)=O`: the fluorescence slope change in [1] is 13.3% (inactive). For the same molecule, the call in test [2] was inactive. Further, the inhibition is -13.7% (inactive) and -24.5% (inactive) in [3] (at 0.5 µM); -7.13% and -11.8% in test [3] (setting [14]); -41.7% and -21.3% in test [3] (setting [15]); -51.5% and 4.47% in test [3] (setting [16]); -52.1% (inactive) and -4.61% (inactive) in test [4] (at 0.5 µM); -29.9% and -15.7% in [4] (setting [17]). The inhibition in [4] (setting [18]) is -107% and 11.7%; in test [5] (at 0.5 µM), -10.8% (inactive) and -1.12% (inactive); in test [5] (setting [19]), -20.4% and -4.59%; in [5] (setting [20]), -6.85% and 1.19%; in test [6] (at 0.5 µM), 4.55% (inactive) and 10.4% (inactive); in test [6] (setting [21]), -3.6% and 0.829%. For the same molecule, the inhibition in test [6] (setting [22]) was 24.9% and -0.011%; in test [7] (at 0.5 µM), -13.8% (inactive) and 9.5% (inactive); in [7] (setting [15]) it was -18.7% and -5.75%; in test [7] (setting [16]), -4.43% and 9.74%; in test [8] (setting [23]) it was 12% and 6.21%; in test [8] (at 0.5 µM) it was 5.87% (inactive) and 9.31% (inactive). The inhibition is -4.07% and 9.32% in [8] (setting [24]); 7.45% (inactive) and 3.61% (inactive) in test [9]; 2.2% and 2.78% in test [9] (setting [25]); 9.68% and 12.3% in [9] (setting [26]).

Broadly, the remaining activity is the signal under treatment as a percentage of the control signal. For the molecule `O=C(O)CCCc1ccccc1`, the remaining activity in test [10] is 106% (inactive). In test [11], this molecule gave an SSMD of 2.46. In [11], the cell count worked out at 7000. Besides, the plate-normalised HSF1 focus index in test [11] was 1.14 (inactive). For the same molecule, the inhibition was -18.6% (inactive) in test [3] (at 0.5 µM); -25.4% in test [3] (setting [14]); -26.8% in test [3] (setting [15]); -16.2% in test [3] (setting [16]); -56.1% (inactive) in test [4] (at 0.5 µM); -54.3% in test [4] (setting [17]). The inhibition in test [4] (setting [18]) is -68.3%; in test [5] (at 0.5 µM), -7.96% (inactive); in test [5] (setting [19]) it was -7.07%; in test [5] (setting [20]), -7.42%; in test [6] (at 0.5 µM) it was -4.79% (inactive); in test [6] (setting [21]), -17.3%. Besides, the inhibition in [6] (setting [22]) is -13.9%; in test [7] (at 0.5 µM) it was -17.8% (inactive); in [7] (setting [15]), -17.8%; in [7] (setting [16]) it was -56.2%; in test [8] (setting [23]) it was 3.17%; in test [8] (at 0.5 µM) it was -1.28% (inactive). The inhibition in [8] (setting [24]) is 25.2%; in test [9], 2.17% (inactive); in test [9] (setting [25]), -14.8%; in test [9] (setting [26]), -0.734%.

As for `CCOC(=O)C1=C(C)NC(C)=C(C(=O)OC)C1c1cccc([N+](=O)[O-])c1` (stereo not given), the z-score in test [12] is 0.0382 (inactive). Also, the remaining activity in test [10] is 111% (inactive). In test [13], the fold fluorescence is 5.19 [at 138.7 µM] (inactive).

For the molecule `CC1(C)O[C@@H]2[C@@H](CO[C@@]3(COS(N)(=O)=O)OC(C)(C)O[C@@H]23)O1`, the z-score in test [12] was -1.38 (inactive). Moreover, in test [10], the remaining activity is 121% (inactive).
